Consider 40 sequences from the OligoGym collection.
Further: reference of the scale not given here.

In the first experiment the target is FGA. Put plainly: pooled miR-30 sensor sort-seq; sequence = guide strand. Particulars: shRNA.
Sequence TTTAGCTACAGTACAAAGGATA registered a sensor-assay potency score (higher = more potent) of -0.909.

In turn, AACATTTTTCTGCAGAAGCTGG returned a sensor-assay potency score (higher = more potent) of -0.95.

Sequence TTGACTTCATCAATCAACCCTT came in with a sensor-assay potency score (higher = more potent) of -0.0172. Same read-out and setting: then TCAAAGACTAATATGTCTCAGG, with -0.257; and TTCTGCACAGTTCTCTTCCCAC, with -0.744.

The target in a further experiment is FGF1. The description is as above. The conditions noted are these: shRNA.
The sequence TGAATGTGCTGGTCGCTCCTGT showed a sensor-assay potency score (higher = more potent) of -0.0696. Still for that read-out and setting: then TCTGGCCATAGTGAGTCCGAGG, with -1.16; and TTTGCAGCTCCCATTCTTCTTG, with -0.462; and TTTCCAGGAACAAACATTCCTC, with -0.373. Sequence TAAACTTCTCGGTCAGGGCTGT returned a sensor-assay potency score (higher = more potent) of 0.184. In the case of TCATTTGGTGTCTGTGAGCCGT, the sensor-assay potency score (higher = more potent) was -0.0568. For TTCTTCTCTGCATGCTTCTTGG, the sensor-assay potency score (higher = more potent) was -0.847. Still for that read-out and setting: then TTGCAGCTCCCATTCTTCTTGA, with -1.07. The same measure, in the same setting: the value for TTGGGCTTCTTGTAATTCCCTG was -0.211; that for TTAAACTTCTCGGTCAGGGCTG was -0.0976. For TTCTCTGCATGCTTCTTGGATA, the sensor-assay potency score (higher = more potent) is -0.722. Still for that read-out and setting: then TAGTGAGTCCGAGGACCGCGTT, with -1.55. Still for that read-out and setting: the value for TAATGGTTCTCCTCCAGCCTTT was -0.798; that for ATTTGGTGTCTGTGAGCCGTAT was -0.909; that for TTCTTGGATATATAGGTGTTGT was -1.22. The same measure, in the same setting: the value for TTCCAGGAACAAACATTCCTCA was -0.434.

In the case of TATATAGGTGTTGTAATGGTTC, the sensor-assay potency score (higher = more potent) was -0.522. For the sequence AGGCAGATTAAACTTCTCGGTC, the sensor-assay potency score (higher = more potent) was -1.58. Same read-out and setting: the value for TTTGGTGTCTGTGAGCCGTATA was -0.694. The same measure, in the same setting: the value for TGGGCTTCTTGTAATTCCCTGG was -0.134; that for TTTCTGGCCATAGTGAGTCCGA was -0.918. Still for that read-out and setting: the value for TTGCTTTCTGGCCATAGTGAGT was -1.34. Regarding TTGGATATATAGGTGTTGTAAT, the sensor-assay potency score (higher = more potent) is -0.998. Still for that read-out and setting: then AACAAGATTGCTTTCTGGCCAT, with -0.264.

In the next experiment the target is FGF23. Described as above. Particulars: shRNA.
Take TTGGAACCTGCAGTTCTCCGGG: the sensor-assay potency score (higher = more potent) was 0.14. On the same count and under the same terms, then TAATGGGTCACTGGCCATCGGG, with -1.63; and TATCTTCTGCTCATCACACCTG, with 0.064; and TGGAACCTGCAGTTCTCCGGGT, with -0.566. AATGTTGCCTCTGAAATCCATG: the sensor-assay potency score (higher = more potent) was -1.53.

With TTGCCTCTGAAATCCATGCAGA, the sensor-assay potency score (higher = more potent) was -1.09. On the same count and under the same terms, then ATCCTCTGATCTGATCATCAGG, with -1.39.

Consider TTCTGCTCATCACACCTGTAAT, for which the sensor-assay potency score (higher = more potent) is -1.67. As to TTCTTGTGGATCTGCAGGTGGT, the sensor-assay potency score (higher = more potent) is -1.08. On the same count and under the same terms, then TCTGATCTGATCATCAGGGCAC, with 0.338; and TCCATGCAGAGGTATCTTCTGC, with -1.48.
